Source: PubChem BioAssay AID651640 (Broad Institute, 2012)
Values joined by “and” are separate entries in the source; they are usually repeats but may differ in a detail not shown here. Identical values can stand only once. Among all 350,000 compounds or so, about 6,000 (1.7%) were called active. Not shown: some 5% with an inconclusive outcome. No stated cut-off is given here; in the data, active means CPE inhibition above about 20% (passing the limit was not always enough); inconclusive means no clear call, values can overlap the other calls; tested in BHK-21 cells. The sample as a whole holds a higher share of actives than the screen did. The source holds several records for some structures; these can differ, active in one and inactive in another.

Assay: inhibitors of DENV2 cytopathic effect, primary screen, cell-based, plate reader, single concentration (AID 651640);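 further: 0% = median of neutral control wells and 100% = median of positive control wells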
Conditions: DENV2-infected cells, cytopathic effect rescue, at 9.99 µM, stronger effect = higher value

Q: With `O=C(C1CCCN(S(=O)(=O)c2ccccc2)C1)N1CCN(c2ccc(F)cc2)CC1` (stereo not given) as the molecule, how does the CPE inhibition read?
A: -0.979% (inactive)

Q: With `CCCN1C(=O)c2[nH]nc(-c3ccccc3)c2C1c1ccccc1` (stereo not given) as the molecule, how does the CPE inhibition read?
A: 1.19% (inactive)

Q: For `CCCNC(=O)C1(C)CCCN(Cc2cccc(C(F)(F)F)c2)C1` (stereo not given), which CPE inhibition is on record?
A: 10.8% (inactive)

Q: Which CPE inhibition does the source give for `COc1ccccc1NC(=O)N1CC(=O)N2[C@H](CO)[C@H](c3ccc(C#Cc4ccccc4)cc3)[C@H]2C1` here?
A: 8.69% (inactive)

Q: With `COc1ccc(S(=O)(=O)Nc2ccc3c(c2)CC(=O)N([C@H](C)CO)C[C@@H](C)[C@H](CN(C)S(=O)(=O)c2c(C)noc2C)O3)cc1` as the molecule, how does the CPE inhibition read?
A: -6.33% (inactive)

Q: For `O=C(CCC(=O)c1ccccc1)NCc1cccc(C(F)(F)F)c1`, which CPE inhibition is on record?
A: -5.25% (inactive)

Q: Which CPE inhibition does the source give for `CO[C@H]1CN(C)C(=O)c2ccc(NC(=O)c3cc(C)on3)cc2OC[C@@H](C)NC[C@@H]1C` here?
A: -4.45% (inactive)

Q: With `O=C(C[C@H]1CC[C@@H]2[C@H](COC[C@H](O)CN2Cc2ccccc2F)O1)NC1CCC1` as the molecule, how does the CPE inhibition read?
A: -4.44% (inactive)

Q: For `O=S1(=O)CCOC[C@H](CC2CCCCC2)N1Cc1ccc(F)cc1`, which CPE inhibition is on record?
A: 3.12% (inactive)

Q: With `Cc1noc(C)c1NC(=O)Nc1cccc2c1O[C@H](CN(C)C(=O)Nc1c(C)noc1C)[C@@H](C)CN([C@@H](C)CO)C2=O` as the molecule, how does the CPE inhibition read?
A: -1.85% (inactive)

Q: With `COC(=O)CCCCCN1C(=O)NC(c2ccc(-c3ccccc3)cc2)C(C(=O)OCc2ccccc2)=C1C` (stereo not given) as the molecule, how does the CPE inhibition read?
A: -1.13% (inactive)

Q: For `O=S(=O)(NCC[C@H]1CC[C@@H](NS(=O)(=O)c2ccccc2Cl)[C@@H](CO)O1)c1ccc(Cl)cc1`, which CPE inhibition is on record?
A: -9.23% (inactive)

Q: Which CPE inhibition does the source give for `COc1ccc(CN2C[C@H]3CON(C)[C@H]3C[C@H]2c2ccc(-c3cccc(F)c3)cc2)cc1` here?
A: 27.4% (active)

Q: For `C[C@H]1CN([C@@H](C)CO)C(=O)c2cc(N(C)C)ccc2O[C@@H]1CN(C)Cc1ccccc1`, which CPE inhibition is on record?
A: 1.9% (inactive)

Q: Which CPE inhibition does the source give for `O=C(NC[C@H]1[C@@H](c2ccccc2)[C@H](CO)N1CC1CC1)c1cccnc1` here?
A: -7.73% (inactive)

Q: For `COc1ccccc1C(=O)Nc1ccc2c(c1)OC[C@@H](C)NC[C@H](C)[C@@H](OC)CN(C)C2=O`, which CPE inhibition is on record?
A: -3.53% (inactive)

Q: Which CPE inhibition does the source give for `Cc1ccccc1CN(C)C[C@H]1OCc2cn(nn2)CCCC(=O)N([C@@H](C)CO)C[C@H]1C` here?
A: -8.88% (inactive)

Q: For `C[C@@H]1CCCCO[C@@H](CN(C)C(=O)CCCN(C)C)[C@H](C)CN([C@@H](C)CO)C(=O)c2cc(NC(=O)Nc3ccccc3)ccc2O1`, which CPE inhibition is on record?
A: -0.42% (inactive)

Q: For `C[C@@H]1CCCCO[C@H](CN(C)S(=O)(=O)c2cccs2)[C@H](C)CN([C@H](C)CO)C(=O)c2cc(NC(=O)c3ccccc3)ccc2O1`, which CPE inhibition is on record?
A: 56.2% (active)

Q: For `COc1ccc(OC)c(NC(=O)N[C@H](Cc2ccccc2)C(=O)NN)c1`, which CPE inhibition is on record?
A: -9.79% (inactive)

Q: With `Cc1ccccc1NC(=O)Cc1nc(COC(=O)c2cccnc2Cl)cs1` as the molecule, how does the CPE inhibition read?
A: 5.7% (inactive)

Q: With `COc1ccc2c3c(n(C)c2c1)[C@@H](CO)N(CC1CC1)CC31CCN(C(=O)c2cccc(F)c2)CC1` as the molecule, how does the CPE inhibition read?
A: -5.77% (inactive)

Q: Which CPE inhibition does the source give for `CC(=O)N1CC2(C1)[C@@H](c1ccccc1)[C@@H](CO)N2C(=O)c1cnccn1` here?
A: -5.39% (inactive)

Q: For `COc1ccc2c3c([nH]c2c1)[C@H](CO)N(C(=O)Nc1ccc(F)cc1)CC31CCN(C(=O)Nc2c(C)noc2C)CC1`, which CPE inhibition is on record?
A: -3.75% (inactive)

Q: With `Cc1noc(C)c1NC(=O)N(C)C[C@@H]1OCCCC[C@H](C)Oc2ccc(NC(=O)c3ccccc3)cc2C(=O)N([C@@H](C)CO)C[C@@H]1C` as the molecule, how does the CPE inhibition read?
A: 16.5% (inactive)

Q: With `N#C[C@H]1[C@H](c2ccccc2)[C@@H](CO)N1C(=O)c1cccnc1` as the molecule, how does the CPE inhibition read?
A: -0.249% (inactive)

Q: For `O=C(O)/C=C/c1ccc(OCCCF)cc1`, which CPE inhibition is on record?
A: -4.88% (inactive)

Q: Which CPE inhibition does the source give for `N#Cc1c(NC(=O)c2ccc(N3CCOCC3)c([N+](=O)[O-])c2)sc2c1CCCC2` here?
A: 46.3% (active)

Q: For `COc1ccccc1CN1CC[C@@H]2[C@@H](CO)Nc3ccc(C#Cc4ccccc4)cc3[C@@H]21`, which CPE inhibition is on record?
A: -32.6% (inactive)

Q: With `C[C@H](CO)N1C[C@H](C)[C@H](CN(C)S(=O)(=O)c2cn(C)cn2)OCCCC[C@H](C)Oc2ccc(N(C)C)cc2C1=O` as the molecule, how does the CPE inhibition read?
A: 1.23% (inactive)

Q: Which CPE inhibition does the source give for `COCC(=O)N(C)C[C@@H]1Oc2cc(C#CCC(C)C)ccc2S(=O)(=O)N([C@@H](C)CO)C[C@@H]1C` here?
A: -6.44% (inactive)

Q: With `COc1ccc(NC(=O)C2(C)Cc3c(-c4cccc(NC(C)=O)c4)ccnc3O2)cc1` (stereo not given) as the molecule, how does the CPE inhibition read?
A: -2.95% (inactive)

Q: Which CPE inhibition does the source give for `C[C@H]1CN([C@@H](C)CO)C(=O)c2cc(C3=CCCC3)cnc2O[C@@H]1CN(C)C(=O)c1ccccc1` here?
A: -6.29% (inactive)

Q: Which CPE inhibition does the source give for `O=C(C[C@H]1CC[C@@H]2[C@H](COC[C@H](O)CN2C(=O)c2ccc3c(c2)OCO3)O1)NC1CCC1` here?
A: 2.16% (inactive)

Q: For `Cc1ccc(S(=O)(=O)N(C)C[C@@H]2OCCCC[C@@H](C)Oc3ccc(NS(=O)(=O)c4ccccc4)cc3C(=O)N([C@H](C)CO)C[C@@H]2C)cc1`, which CPE inhibition is on record?
A: 0.648% (inactive)

Q: Which CPE inhibition does the source give for `CCC(=O)Nc1ccc2c(c1)C(=O)N(C)C[C@H](OC)[C@@H](C)CN(Cc1cccnc1)[C@H](C)CO2` here?
A: 3.46% (inactive)

Q: Which CPE inhibition does the source give for `COCC#Cc1cnc2c(c1)C(=O)N([C@H](C)CO)C[C@H](C)[C@H](CN(C)C(=O)C1CCOCC1)O2` here?
A: 8% (inactive)

Q: With `CCC(=O)Nc1ccc2c(c1)OC[C@H](C)N(CC1CCOCC1)C[C@@H](C)[C@@H](OC)CN(C)C2=O` as the molecule, how does the CPE inhibition read?
A: -4.88% (inactive)

Q: For `CCCCN(C(C)=O)c1ccc2c(c1)C1CC2CCN1Cc1ccccc1` (stereo not given), which CPE inhibition is on record?
A: 42.3% (active)

Q: With `COCC(=O)Nc1ccc2c(c1)OC[C@@H](C)N(C(=O)c1cnccn1)C[C@H](C)[C@H](OC)CN(C)C2=O` as the molecule, how does the CPE inhibition read?
A: -10.2% (inactive)

Q: For `CCOC(=O)N1CCN(Cc2nc3cc(NC(=O)CC)ccc3n2CC)CC1`, which CPE inhibition is on record?
A: 38.6% (active)

Q: For `O=C(C[C@H]1CC[C@@H]2[C@H](COC[C@@H](O)CN2C(=O)Nc2cccc(F)c2)O1)NCc1ccccc1F`, which CPE inhibition is on record?
A: 0.633% (inactive)

Q: For `C[C@@H]1CN([C@H](C)CO)S(=O)(=O)c2ccc(C3=CCCC3)cc2O[C@H]1CN(C)C(=O)Nc1ccc2c(c1)OCO2`, which CPE inhibition is on record?
A: 21.4% (active)

Q: For `COc1cccc(S(=O)(=O)N2CCCCN3[C@H](CO)[C@H](c4ccc(C#CC5CC5)cc4)[C@H]3C2)c1`, which CPE inhibition is on record?
A: -34.9% (inactive)

Q: With `CCCN1C[C@H](C)[C@H](OC)CN(C)C(=O)c2cc(NC(=O)C3CCOCC3)ccc2OC[C@@H]1C` as the molecule, how does the CPE inhibition read?
A: -12% (inactive)

Q: Which CPE inhibition does the source give for `C[C@H](O)C#Cc1ccc2c(c1)O[C@H](CN(C)Cc1cccnc1)[C@H](C)CN([C@H](C)CO)S2(=O)=O` here?
A: 9.35% (inactive)

Q: With `C[C@@H]1CN([C@@H](C)CO)C(=O)c2cc(/C=C/c3ccccc3)cnc2O[C@H]1CN(C)C(=O)Nc1ccc(C(F)(F)F)cc1` as the molecule, how does the CPE inhibition read?
A: 22.8% (active)

Q: Which CPE inhibition does the source give for `O=C(C[C@H]1CC[C@H]2[C@@H](COC[C@H](O)CN2C(=O)Nc2ccc(Cl)cc2)O1)NCC1CC1` here?
A: 85.5% (active)

Q: Which CPE inhibition does the source give for `C[C@@H]1CN([C@@H](C)CO)C(=O)c2cccc(NC(=O)Nc3ccc4c(c3)OCO4)c2O[C@@H]1CN(C)C(=O)Nc1ccc(F)cc1` here?
A: 16.1% (inactive)

Q: With `COc1ccc(C(=O)N2C[C@@H]3[C@H](c4ccccc42)[C@H](CO)N3Cc2ccc3c(c2)OCO3)cc1` as the molecule, how does the CPE inhibition read?
A: -6.95% (inactive)

Q: For `O=C(c1ccccn1)N1CC2(C1)[C@@H](c1ccccc1)[C@@H](CO)N2C(=O)C1CCCCC1`, which CPE inhibition is on record?
A: 4.48% (inactive)

Q: For `CNC[C@H]1Oc2cc(C#CC3CCCC3)ccc2S(=O)(=O)N([C@H](C)CO)C[C@@H]1C`, which CPE inhibition is on record?
A: 49.1% (active)

Q: Which CPE inhibition does the source give for `COc1ccc(C#Cc2ccc3c(c2)[C@]2(C(=O)N3)[C@H](c3ccccc3OCCO)N3[C@H](c4ccccc4)[C@H](c4ccccc4)OC(=O)[C@H]3[C@@H]2C(=O)N2CCCCCCC2)cc1` here?
A: 22.3% (active)

Q: For `CC(=O)Nc1cccc(-c2ccnc3c2CC(C)(C(=O)NCc2ccco2)O3)c1` (stereo not given), which CPE inhibition is on record?
A: 32.1% (active)

Q: For `CCCCN(C)CCCNC(=O)c1cc(-c2cccs2)nc2ccccc12`, which CPE inhibition is on record?
A: 41.4% (active)

Q: For `Cc1noc(C)c1S(=O)(=O)Nc1ccc2c(c1)C(=O)N([C@H](C)CO)C[C@H](C)[C@H](CN(C)S(C)(=O)=O)OCCCC[C@H](C)O2`, which CPE inhibition is on record?
A: -2.38% (inactive)

Q: Which CPE inhibition does the source give for `C[C@H]1CN([C@@H](C)CO)C(=O)c2cc(Br)cnc2O[C@@H]1CN(C)S(=O)(=O)c1ccc(F)cc1` here?
A: -4.52% (inactive)

Q: For `CCOC(=O)C(Cc1ccccc1)NC(=O)CCC(=O)c1ccc(OC)cc1` (stereo not given), which CPE inhibition is on record?
A: -0.51% (inactive)

Q: Which CPE inhibition does the source give for `O=C(C[C@@H]1CC[C@@H]2[C@H](COC[C@H](O)CN2C(=O)Cc2ccccc2)O1)NC1CCC1` here?
A: 34.4% (active)

Q: For `C[C@H](CO)N1C[C@H](C)[C@H](CN(C)Cc2ccncc2)Oc2ccc(NC(=O)Nc3ccc(F)cc3)cc2C1=O`, which CPE inhibition is on record?
A: -10.5% (inactive)

Q: With `C[C@@H]1CN([C@@H](C)CO)C(=O)c2cc(C3=CCCC3)cnc2O[C@@H]1CN(C)C(=O)Cc1ccncc1` as the molecule, how does the CPE inhibition read?
A: -2.39% (inactive)

Q: Which CPE inhibition does the source give for `COc1ccc(NC(=O)N2C[C@H](O)COC[C@H]3O[C@@H](CC(=O)NC4Cc5ccccc5C4)CC[C@@H]32)cc1` here?
A: -9.25% (inactive)

Q: With `O=C(O)c1ccccc1-c1cccc2nncn12` as the molecule, how does the CPE inhibition read?
A: -0.993% (inactive)

Q: For `C[C@H]1CN([C@@H](C)CO)C(=O)c2cccc(NC(=O)C3CCCCC3)c2O[C@H]1CN(C)Cc1ccc(C(F)(F)F)cc1`, which CPE inhibition is on record?
A: 12.9% (inactive)

Q: With `O=C(NCc1ccccc1)[C@@H]1CCCN1C(=O)[C@H]1CCCN1C(=O)c1cccc(Cl)c1` as the molecule, how does the CPE inhibition read?
A: -9.03% (inactive)

Q: With `Cc1cccc(-c2ccc(C3[C@H]4CNC[C@@H]3N4S(=O)(=O)c3ccccc3F)cc2)c1` (stereo not given in full) as the molecule, how does the CPE inhibition read?
A: -1.96% (inactive) and 22.1% (active)

Q: For `O=S(=O)(c1ccc(F)cc1)N1CCCCN2[C@H](C1)[C@H](c1ccc(C3=CCCCC3)cc1)[C@@H]2CO`, which CPE inhibition is on record?
A: -4.44% (inactive)

Q: For `C[C@@H]1CCCCO[C@@H](CN(C)C(=O)Nc2ccc(F)cc2)[C@H](C)CN([C@@H](C)CO)C(=O)c2cc(NS(C)(=O)=O)ccc2O1`, which CPE inhibition is on record?
A: -6.59% (inactive)

Q: For `CCC(=O)N(C)C[C@H]1Oc2cc(C#CCOC)ccc2S(=O)(=O)N([C@H](C)CO)C[C@H]1C`, which CPE inhibition is on record?
A: 77.3% (active)

Q: With `C[C@H](CO)N1C[C@H](C)[C@H](CN(C)CC2CCCCC2)Oc2ccc(NC(=O)C3CCCCC3)cc2C1=O` as the molecule, how does the CPE inhibition read?
A: 0.912% (inactive)
